TbPYK inhibitor: inhibitors of Trypanosoma brucei pyruvate kinase. Q57TT1. TbPYK enzyme, Kinase-Glo Plus ATP luminescence, 45 min. Potency, µM (highest dose often 76.8 µM), actives largely listed as inhibitors. 410,000 compounds, 0.12% hits. AID 624173; note: nearly all actives have a fitted effect of over 50% in size
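Assay buffer: 50 mM TEA pH 7.2, 100 mM KCl, 10 mM MgCl2, 0.05% BSA, 0.01% Tween-20. Pyruvate kinase from T. brucei plus substrate met compound, then ADP (130 uM final). Luminescence was read post 45 min RT.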
Giardia FBPA inh: Giardia lamblia aldolase inhibition | 290,000 compounds, 0.71% hits | A8B2U2 | Potency, µM (highest dose often 59.6 µM), most hits filed as inhibitors | purified Giardia FBPA; note: nearly all actives have a fitted effect of over 55% in size
Target sequence (A8B2U2 whole entry, looked up): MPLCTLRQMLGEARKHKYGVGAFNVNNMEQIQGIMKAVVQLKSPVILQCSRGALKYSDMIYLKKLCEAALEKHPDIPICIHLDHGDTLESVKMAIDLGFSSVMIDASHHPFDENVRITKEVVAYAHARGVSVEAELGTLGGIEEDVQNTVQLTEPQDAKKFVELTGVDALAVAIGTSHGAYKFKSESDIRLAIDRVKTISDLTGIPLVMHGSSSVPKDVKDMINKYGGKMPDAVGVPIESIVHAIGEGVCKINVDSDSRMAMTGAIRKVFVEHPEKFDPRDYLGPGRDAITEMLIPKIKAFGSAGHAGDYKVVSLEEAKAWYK
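40 nM FBPA preincubated 10 min at RT with compound (up to 57.5 uM final), then substrate plus GAPDH/TPI/NAD/arsenate coupling and diaphorase/resazurin added. Fluorescence read after 20 min at RT, 525/598 nm.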
Shiga inhibitor: blocks Shiga toxin action in Vero cells. Vero cells, Shiga toxin protein synthesis inhibition reporter. inhibition, % at 38.7 µM. 290,000 compounds, 9.2% hits; in the data active = inhibition mostly above about 28%, no sharp cut-off; inactive = mostly below about 43%
Cycloheximide cs: counter-screen for Shiga toxin inhibitors: cycloheximide protein synthesis inhibition; AID 2314; max response, %; cell reporter, cycloheximide protein synthesis inhibition counterscreen; 300,000 compounds, 12% hits; in the data active = max response mostly above about 13%, no sharp cut-off; inactive = mostly below about 14%; note: read at 38.3 µM for the half of the compounds with a filed dose
LmPK inh: LmPK (Leishmania mexicana) enzyme inhibition; purified LmPK, Kinase-Glo ATP luminescence, 1 h; 290,000 compounds, 0.37% hits; Potency, µM (titrated, usually from 57.5 µM), hits mostly inhibitors; AID 1721
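Pyruvate kinase activity monitored as ATP production (luciferase luminescence). Conditions: 0.1 nM enzyme, 0.5 mM PEP, 0.1 mM ADP, 1 h, RT; normalized against uninhibited and no-enzyme wells.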
Sm TGR inh: inhibitors of Schistosoma mansoni thioredoxin glutathione reductase; 360,000 compounds, 3% hits; AID 485364; Potency, µM (titrated, usually from 114 µM), actives largely listed as inhibitors; Q962Y6; purified TGR, DTNB reduction, TNB absorbance 405 nm; note: nearly all actives have a fitted effect of over 60% in size
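Kinetic colorimetric format: TGR-catalysed, NADPH-driven DTNB reduction monitored via TNB absorbance. Enzyme dispensed at 20 nM; compound exposure 15 min at room temperature before reaction start.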
Large screens that a line does not name were inactive. The entries come from a sample that favours hits as a whole. Unless noted, calls come from the whole dose curve; as a rule, active = well fitted curve in the direction sought with a large enough effect; inconclusive = small, poorly fitted or top-dose-only effect, or another doubt; inactive = no such curve, though single readings can be large; an effect the other way counts as inactive or inconclusive.

Cn1nc(OC(=O)Nc2ccc(F)cc2)cc1C(F)(F)F	none
CCOc1ccccc1Nc1nc(-c2cccnc2)cs1	none
O=C(CSc1ccc2ccccc2c1)Nc1ccncc1	none
Cc1ccc(Cn2ccn(Cc3ccc(C)cc3)c(=O)c2=O)cc1	none (no result: Giardia FBPA inh, Shiga inhibitor, Cycloheximide cs, LmPK inh)
O=C(COc1ccc2ccccc2c1)N1CCN(Cc2c[nH]c3ccccc23)CC1	Cycloheximide cs 16.9
O=C(/C=C/c1ccco1)Nc1scc(-c2ccccc2)c1C(=O)O	Giardia FBPA inh inconclusive, Cycloheximide cs 22, Sm TGR inh 8.9µM
CC(=O)c1cccc(NC(=O)COC(=O)COc2ccccc2C)c1	none
CCCCn1c(N)c(N(CCOC)C(=O)c2ccc(-n3c(C)ccc3C)cc2)c(=O)[nH]c1=O	Sm TGR inh 40µM (no result: Giardia FBPA inh, Shiga inhibitor, Cycloheximide cs, LmPK inh)
Cc1ccc(-c2nc(NC(=O)CSc3nc(C)nc4sc5c(c34)CCCC5)ns2)cc1	none (no result: Giardia FBPA inh, Shiga inhibitor, Cycloheximide cs, LmPK inh)
CCc1ccc(NC(=O)C(=O)c2ccccc2NC(C)=O)cc1	none (no result: Giardia FBPA inh, Shiga inhibitor, Cycloheximide cs, LmPK inh)
C/C(=N\NC(=O)c1ccncc1)c1cccs1	Shiga inhibitor 63, Cycloheximide cs 48
CCOC(=O)c1csc(NC(=O)c2ccccc2)n1	Shiga inhibitor 129, Cycloheximide cs 49
Cc1ccc2oc(C(=O)NC3CCS(=O)(=O)C3)c(C)c2c1 (stereo not drawn)	Shiga inhibitor 35, Cycloheximide cs 30
O=C(CSc1nc2ccccc2s1)N/N=C/c1ccco1	Cycloheximide cs 14
Oc1c(C(c2ccccc2)N2CCOCC2)sc2nc(-c3ccco3)nn12 (stereo not drawn)	none (no result: Giardia FBPA inh, Shiga inhibitor, Cycloheximide cs, LmPK inh)
Cc1ccc(C)c(OCCn2nnc3ccccc32)c1	Shiga inhibitor 34, Cycloheximide cs 33
COC(=O)c1ccc(-c2ccc(F)cc2)nc1C	Shiga inhibitor 73, Cycloheximide cs 112
Cc1sc2nc(CN3CCOCC3)nc(N3CCN(S(=O)(=O)c4ccccc4)CC3)c2c1C	none (no result: Giardia FBPA inh, Shiga inhibitor, Cycloheximide cs, LmPK inh)
Cc1sc(NC(=O)c2ccco2)c(C(Nc2ccccn2)c2ccccc2)c1C (stereo not drawn)	Cycloheximide cs 13
COC(=O)C1=C(C(=O)OC)[C@@H]2Nc3ccccc3[C@@]23C[C@@H](C(=O)OC)N(S(=O)(=O)c2cccs2)C3=N1	none (no result: TbPYK inhibitor, Shiga inhibitor, Cycloheximide cs, Sm TGR inh)
COc1ccc2c(c1)CCc1c-2nc2ccccc2c1N1CCOCC1	Giardia FBPA inh inconclusive, Sm TGR inh 40µM
COc1ccccc1CN(C)CC(=O)Nc1cccc2ccccc12	none
CC1(C)Cc2nc3oc4c(N5CCOCC5)ncnc4c3cc2CO1	none
CCOC(=O)CCCCC(=O)c1[nH]c(=O)[nH]c1Cn1cnc2ccccc21	Sm TGR inh 16µM
O=C(CSc1nc2ccccc2s1)N/N=C/c1ccccc1C(=O)O	Shiga inhibitor 91, Cycloheximide cs 52
Oc1c(N=Nc2ccc(F)cc2)ccc2ccccc12	TbPYK inhibitor inconclusive, Giardia FBPA inh inconclusive, Cycloheximide cs 34 (no result: Shiga inhibitor)
CSc1ccccc1C(=O)NCCSC(C)(C)C	none
CCc1cccc(-n2c(=O)c3cccnc3n2CC(=O)Nc2c(C)cc(C)cc2C)c1	none (no result: Giardia FBPA inh, Shiga inhibitor, Cycloheximide cs, LmPK inh)
C/C(=N\NC(=S)Nc1cc(S(=O)(=O)N2CCOCC2)ccc1Cl)c1ccc(N2CCOCC2)cc1	none
O=C(CSc1nnnn1C1CCCC1)N1CCOCC1	Cycloheximide cs 36 (no result: Sm TGR inh)
O=C(OCc1c(Cl)cccc1Cl)c1ccccn1	none
CCOC(=O)c1ccc2nc(NC(=O)c3ccco3)sc2c1	Shiga inhibitor 35, Cycloheximide cs 27, LmPK inh inconclusive
O=C1NC2=C(CCc3ccccc32)C(c2ccc(Br)cc2)N1 (stereo not drawn)	Giardia FBPA inh inconclusive, Sm TGR inh 50µM
Nc1nc(CSC(=S)N2CCN(c3ccccc3)CC2)nc(Nc2ccccc2)n1	none
O=C(CSc1cccc2cccc(Cl)c12)NC1=NCCS1	none
CCN(CC)S(=O)(=O)c1ccc(NC(=O)c2cccs2)cc1	none
